gsp antagonist – gsp mutant antagonism. Potency, µM (titrated, usually from 76.9 µM), for the others: at the top dose activity change, negative = inhibition, most hits filed as inhibitors. AID 624288. hit rate 0.4% among 340,000. gsp-mutant cells, cAMP HTRF, 30 min; calls by dose curve; cell line not stated here;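 further: intracellular cAMP measured with PDE inhibitor Ro 20-1724 present during compound exposure; potency means the concentration at half of the fitted maximal effect; on the % scale 0 is the no-effect control and ±100 the full control effect; nearly all actives have a fitted effect of over 65% in size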
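HTRF cAMP read-out (cAMP-d2 plus anti-cAMP antibody-K in lysis buffer, 30 min RT). Before lysis, cells are exposed to compounds with […] for 30 min at 37C in DPBS containing Ca/Mg, BSA and Tween 20.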
RXFP1 antagonist – RXFP1 (human) relaxin receptor antagonism; Q9HBX9; HEK293-RXFP1, relaxin-stimulated cAMP HTRF, 30 min; hits give low values; activity change, negative = inhibition, % at 57.5 µM; hit rate 0.59% among 350,000; AID 1259400;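 active means activity change of -60% or lower, but not beyond a set lower limit; inconclusive means change between -60% and -40%, or beyond the set limit; inactive means change above -40%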; further: on the % scale 0 is the no-effect control and ±100 the full control effect
gsp agonist – activates gsp, the McCune-Albright syndrome mutation. gsp mutant cells, cAMP HTRF, 30 min. Potency, µM (doses to about 76.9 µM), without a hit: at the top dose activation (cAMP increase), most hits filed as activators. hit rate 0.13% among 340,000; active means well fitted activation curve with a large enough effect; inconclusive means small, poorly fitted or top-dose-only effect, or another doubt; inactive means no such curve, though single readings can be large or run the other way; cell line not stated here;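 further: phosphodiesterase inhibitor Ro 20-1724 added with compounds to block cAMP breakdown; potency means the concentration at half of the fitted maximal effect; nearly all actives have a fitted effect of over 60% in size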
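Cells in DMEM/10% FBS with G418 were pretreated with compounds in DMSO plus […] (300 uM stock) for 30 min at 37C. cAMP was measured by HTRF (cAMP-d2 plus anti-cAMP antibody-K) after 30 min at room temperature.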
pAkt inh – Akt phosphorylation inhibition. Neuro2A IGF-stimulated pAkt S473 HTRF, 20 min; hits give low values. activity change, % for hits at 50 µM. hit rate 0.32% among 360,000. AID 651550; in the data active means activity change below about -80%; inconclusive means mostly about -51% to -80%; further: on the % scale 0 is the no-effect control and ±100 the full control effect
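Single-point screen (50 µM final compound) in Neuro2A cells stimulated 20 min with 6 nM IGF at 37 deg C. After lysis, Ser473-phosphorylated Akt read by HTRF (ex 330 nm, em 615/665 nm) as the 665/615 ratio.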
TSHR antag – antagonists of human thyroid stimulating hormone receptor | P16473 | TSHR-expressing cells, TSH-stimulated cAMP HTRF, 2 h; hits give low values | activity change, negative = inhibition, % at 11.5 µM | hit rate 0.2% among 330,000;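 active means activity change below a set negative limit, meaning inhibition stronger than a set level, cut at about -70% in these data; inconclusive means activity change between two set negative limits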; further: on the % scale 0 is the no-effect control and ±100 the full control effect
Target sequence (P16473 whole entry, looked up): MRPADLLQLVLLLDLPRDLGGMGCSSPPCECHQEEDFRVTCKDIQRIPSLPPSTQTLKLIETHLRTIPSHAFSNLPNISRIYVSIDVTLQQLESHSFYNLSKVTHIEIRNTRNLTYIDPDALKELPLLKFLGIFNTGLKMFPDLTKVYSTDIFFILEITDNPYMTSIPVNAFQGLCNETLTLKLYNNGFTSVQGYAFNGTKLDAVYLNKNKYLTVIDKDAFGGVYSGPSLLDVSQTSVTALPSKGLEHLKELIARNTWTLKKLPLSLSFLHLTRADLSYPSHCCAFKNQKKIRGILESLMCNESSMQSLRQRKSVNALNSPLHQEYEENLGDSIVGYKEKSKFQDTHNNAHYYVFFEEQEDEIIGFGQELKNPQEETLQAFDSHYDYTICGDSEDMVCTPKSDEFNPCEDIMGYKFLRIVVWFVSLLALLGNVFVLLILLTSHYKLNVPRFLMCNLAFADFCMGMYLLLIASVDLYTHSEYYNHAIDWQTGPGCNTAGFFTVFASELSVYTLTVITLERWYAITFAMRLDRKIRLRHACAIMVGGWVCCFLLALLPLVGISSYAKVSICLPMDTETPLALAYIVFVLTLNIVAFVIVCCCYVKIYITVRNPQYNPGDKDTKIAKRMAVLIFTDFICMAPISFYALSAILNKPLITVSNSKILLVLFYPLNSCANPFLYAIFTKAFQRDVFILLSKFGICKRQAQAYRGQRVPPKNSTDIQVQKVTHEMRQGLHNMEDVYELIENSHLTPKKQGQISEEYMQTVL
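Freshly harvested TSHR cells receive pin-tooled compound, then EC80 TSH at 4nM final. After 2 hours at 37 deg C, antibody in lysis buffer and cAMP-d2 are added; 30 minutes at ambient temperature precede the HTRF read.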
RXFP1 ag – RXFP1 (human) receptor agonism; HEK293T-RXFP1 cAMP TR-FRET, 30 min; response scale: percent of porcine relaxin response, buffer zero; Potency, µM (titrated, usually from 57.5 µM), for inactives: at the top dose activation, most hits filed as activators; hit rate 0.3% among 370,000; active means well fitted activation curve with a large enough effect; inconclusive means small, poorly fitted or top-dose-only effect; further: potency means the concentration at half of the fitted maximal effect; on the % scale 0 is the no-effect control and ±100 the full control effect; nearly all actives have a fitted effect of over 60% in size
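HEK293 cells stably expressing RXFP1, treated 30 min at 37C with compounds plus PDE4 inhibitor Ro 20174; cAMP measured by HTRF TR-FRET. Normalized to buffer and 29 nM porcine relaxin; EC50 by Hill fit.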
Numbers without * were called inactive; i = inactive; ? = inconclusive; / = no result shown; [ ] = another dose, or the depositor's remark. An excerpt weighted towards active compounds, which were near 1.3% of everything screened.

SMILES | gsp antagonist | RXFP1 antagonist | gsp agonist | pAkt inh | TSHR antag | RXFP1 ag
CCc1sc(C(C2C(=O)CC(C)(C)CC2=O)C2C(=O)CC(C)(C)CC2=O)cc1[N+](=O)[O-] | ? | -98* | 4%[15.4 µM] | i | -7 | -4%
O=C(c1ccc2c(=O)n(C3CCCC3)c(=S)[nH]c2c1)N1CCCCCC1 | 32µM* | -63* | -9%[15.4 µM] | i | -42 | -1%
CN(C)CCCN(C(=O)c1ccc(S(=O)(=O)N2CCc3ccccc32)cc1)c1nc2c(Cl)cccc2s1 | -9% | -5 | -26% | i | -16 | 2%
O=c1c2cnn(-c3ccc(Cl)cc3)c2ncn1Cc1cccc(C(F)(F)F)c1 | / | -3 | / | / | / | -1%
CCC(CC)c1nn2c(N)c(/C=C3\C=Nc4ccccc43)c(=O)nc2s1 | 3% | -7 | -2%[15.4 µM] | i | -12 | -1%
Cc1cccc(C(=O)Oc2ccc3ccc(O)cc3c2)c1 | 10% | -2 | ? | i | -2 | 0%
Cc1c(O)ccc(C(=O)COc2ccc(F)cc2)c1O | -12% | 4 | 8% | -89%* | 3 | 0%
CC1CCCC(NC(=O)Cn2c(Cl)nc3c2c(=O)n(C)c(=O)n3C)C1C (stereo unspecified) | 11% | 17 | ? | i | 13 | /
CCOC(=O)CS(=O)(=O)c1nc(-c2ccc(F)cc2)cc(C(F)(F)F)n1 | 2%[15.4 µM] | -80* | 0% | i | -39 | 0%
Cc1ccc(CCNC(=O)c2ccc3c(c2)N(Cc2ccccc2F)C(=O)c2ccccc2S3=O)cc1 (stereo unspecified) | / | / | / | / | / | 1%
COc1ccc2nc(SCC(=O)Nc3cc(OC)c(OC)cc3C(=O)O)c(C)cc2c1 | -10% | 6 | -21%[15.4 µM] | i | 1 | 6%
O=C(N/N=C/c1ccc(O)c(Br)c1)c1cc2c(ccc3ccccc32)o1 | -15% | -3 | 11% | i | -4 | 0%
COC(=O)C1CCCN1S(=O)(=O)c1ccc2ccccc2c1 (stereo unspecified) | -43% | 5 | -8% | i | -78* | -2%
CC(=O)N[C@H]1[C@H]([C@H](O)[C@H](O)CO)OC(C(=O)O)=C[C@@H]1N=C(N)N | / | -3 | / | / | / | /
O=S(=O)(Nc1ccc(Cl)cn1)c1cccs1 | -1% | -10 | -15%[15.4 µM] | i | -4 | 4%
COc1ccc(CNC(=O)c2ccc(NC(=O)C3CCCO3)cc2)cc1 (stereo unspecified) | 13% | 10 | 17% | -105%* | 7 | -1%
Cc1cnn(C(=S)NCC2CCCO2)c1 (stereo unspecified) | 7% | -1 | 4% | -103%* | -13 | 1%
COc1ccc(N2CCN(C(=O)c3cc(-c4cc(OC)ccc4OC)nc4ccccc34)CC2)cc1 | ? | -11 | -59% | i | -17 | 4%
Cc1[nH][nH]c(=O)c1C(c1ccc(-c2cccc(C(=O)O)c2)o1)c1c(C)[nH][nH]c1=O | -2% | 6 | -6% | i | -11 | 4%
COc1ccc(/C(C)=C/C(=O)O)c(OC)c1 | / | -3 | / | / | / | /
Cn1c(SCc2cccnc2)nc2c(c1=O)SCC2 | -2% | -14 | -12%[15.4 µM] | i | 14 | 0%
COc1ccccc1Oc1c(C)oc2c(CN3CCN(CCO)CC3)c(O)ccc2c1=O | 2% | 17 | ? | i | -2 | 11%
CCOC(=O)C1(CCOc2ccccc2)CCN(Cc2cccc(OC)c2O)CC1 | -1% | -5 | -102% | i | -113* | -1%
C/C(=N\N=C1/SC(CC(=O)O)C(=O)N1c1ccccc1)c1ccc(C)cc1 (stereo unspecified) | 25µM* | 1 | -26% | i | -7 | -3%
CC(C)N(Cc1ccccc1)C(=O)Cn1ncc2c([nH]c3ccccc32)c1=O | / | -3 | / | / | / | 0%
SMILES | gsp antagonist | RXFP1 antagonist | gsp agonist | pAkt inh | TSHR antag | RXFP1 ag
CC1Oc2ccccc2N(CC(=O)Nc2ccc(F)cc2)C1=O (stereo unspecified) | 2% | 7 | -4%[15.4 µM] | i | -8 | 1%
CC(C)(C)C(=O)COC(=O)c1cc(-c2ccncc2)nc2ccccc12 | -14% | -67* | -7%[15.4 µM] | i | 2 | 4%
CN(C)[C@@H](CCOc1cccc2ccccc12)c1ccccc1 | / | -31 | / | / | / | /
CN1C(=O)C(C)(C)c2cc(S(=O)(=O)N3CCN(c4ccc(F)cc4)CC3)ccc21 | -13% | -60* | 23% | i | -3 | -4%
CCOC(=O)c1cc(-c2ccccc2)n(-c2cccc(C(=O)N(C)c3ccc(C)cc3)c2)c1C | / | -63* | / | / | / | -1%
COc1ccc(N2CCN(C(=O)[C@@H](NC(=O)c3ccccc3Cl)C(C)C)CC2)cc1 | -1% | -7 | -5%[15.4 µM] | i | -7 | 4%
CC1CCN(CCCNC(=O)CN2C(=O)CSc3ccc(S(=O)(=O)N4CCOCC4)cc32)CC1 | -8% | -2 | 0% | i | -89* | 0%
Cn1c(=O)c2c(nc(N3CCCCCC3)n2Cc2cccc3ccccc23)n(C)c1=O | 0% | -30 | 3%[15.4 µM] | i | -9 | 4%
O=C(NCc1nnc2c(C(F)(F)F)cc(Cl)cn12)c1ccc2c(c1)OCO2 | 15% | 4 | ? | i | 17 | ?
COc1cc(CN2CC(=O)N(c3cccc(Cl)c3C)C2=S)cc(OC)c1OC | -7% | 1 | ? | i | -3 | 0%
CC(NC(=O)CN(c1cccc(C(F)(F)F)c1)S(=O)(=O)c1ccc(Cl)c([N+](=O)[O-])c1)c1ccccc1 (stereo unspecified) | ? | -82* | -11%[15.4 µM] | i | -48 | -1%
Cc1cc(C(=O)CSc2nc3ccccc3[nH]2)c(C)n1CC1CCCO1 (stereo unspecified) | 32µM* | -38 | 7% | i | ? | -1%
O=C(CSc1nnc(Cc2ccccc2)n1-c1cccc(Cl)c1)N1CCOCC1 | 4% | 3 | -41% | -132%* | 15 | 4%
CN(C)CCNc1nc(Oc2ccccc2)c2sccc2n1 | / | / | / | i | / | /
OCCN(CCO)c1ccc2ccccc2c1 | -8% | -3 | ? | i | -10 | 1%
CC(=O)Nc1ccc(SC[C@H](C)CN2CC[C@H](C(C)(C)C)CCC2=O)cc1 | -12% | / | / | i | -16 | 1%
CC(C)c1ccc(C(=O)N(c2ccccn2)C(C)c2ccco2)cc1 (stereo unspecified) | -18% | 1 | -34% | i | 3 | -2%
COc1ccc(OC)c(-c2cc(C3CCN(c4cc(Cl)nc(N)n4)CC3)[nH]n2)c1 | 35µM* | -26 | -65% | i | -3 | 0%
CCn1cc(/C=C/C(=O)NCc2c(C)nn(C)c2C)cn1 | -4% | -1 | -36% | -107%* | 5 | -4%
CC(=O)/C(N=Nc1c(C)n(C)n(-c2ccccc2)c1=O)=C(\C)O | 2% | 1 | 11µM* | i | -3 | 20%
Oc1ccccc1Nc1nc(NCc2ccccc2)c2ccccc2n1 | ? | -79* | 2%[15.4 µM] | i | -16 | 1%
Cc1ccccc1CS(=O)(=O)c1ncc(Cl)c(C(=O)Nc2nnc(C(C)C)s2)n1 | / | ? | / | / | / | 0%
CN(Cc1ccccc1F)c1nc(-c2cccs2)nc2ccccc12 | 11µM* | -28 | 19%[15.4 µM] | i | 39 | 2%
COc1ccc(/C=C(\C#N)C(=O)N2COCC2(C)C)cc1 | 13% | 8 | 6% | i | -75* | 0%
CCOC(=O)C1=C(C)N=C2SC(C)C(=O)N2C1c1ccc(OC(C)=O)c(OC)c1 (stereo unspecified) | 11% | 4 | -18% | -104%* | -7 | 2%
